Experimental data taken from PubChem BioAssay (NCI).
The panel holds about 83,000 compounds, 20% with a hit somewhere; the sample as a whole holds those more often.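 Compound tested at a single concentration for 48 hours in 96-well plates; a percent growth value below 10 was scored as active.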 Unmarked numbers belong to inactive results. Calls of active or inactive are those of the source.

What follows are compounds tested on SK-OV-3 ovarian (assay: NCI-60 one-dose screen, 48 h (100 = growth as untreated, 0 = no growth, -100 = all killed)). Conditions: 10 µM unless noted.
Method: Growth inhibition of the SK-OV-3 human tumor cell line is measured as a screen for anti-cancer activity. Cells are grown in 96 well plates and exposed to the test compound for 48 hours. Compounds are tested at a single concentration, which is 10^-5 M for most compounds. The reported endpoint is percent growth (GI% or GIPRCNT), where numbers from 0 - 100% represent growth inhibition, and numbers from -100% - 0 represent cell death. For example, a value of 40 represents 60% growth inhibition. A value of 0 means no net growth occurred over the course of the experiment. A value of -40 indicates 40% of cells at the beginning of the experiment died by the end of the experiment. A value of -100 means all cells are dead at the end of the experiment.
NCI-60 Human Tumor Cell Lines Screen was performed using the standard one-dose NCI protocol, which is described in more detail at https://dtp.cancer.gov/discovery_development/nci-60/default.htm.
Compounds with GIPRCNT values below 10 were considered active. Activity score was based on GIPRCNT using the following formula: […]
Score is 0 for GIPRCNT values of 100 or above, 50 for GIPRCNT values of 0, and 100 for GIPRCNT values of -100.

Row | Structure (SMILES) | growth
1 | c1ccc2c(c1)ncn2-c1nc2ccccc2n2c1nc1ccccc12 | 69.2%
2 | C[C@@H]1C(=O)N(C[C@H](Cc2ccccc2)NC(=O)OCc2ccccc2)[C@]1(Cc1ccccc1)C(=O)OC(C)(C)C | 70.2%
3 | CCCCS(=O)(=O)Oc1ccc(-c2nc(C)c(C(=O)OCC)s2)cc1C=O | 109%
4 | C=C1C(=O)O[C@H]2[C@H]1CC/C(C(=O)NCCCCCCCCNC(=O)/C1=C/CC[C@@]3(C)O[C@H]3[C@H]3OC(=O)C(=C)[C@@H]3CC1)=C\CC[C@@]1(C)O[C@@H]21 | 93.5%
5 | CN1C[C@@H](c2ccc(Cl)cc2)[C@]2(NC(=S)N(c3ccc(F)c(Cl)c3)C2=O)[C@@]12C(=O)NC1C=CC(Cl)=C[C@H]12 (stereo not given in full) | 80.7%
6 | CCOC(=O)N1CCc2c(sc3c2C(=O)N[C@H](c2ccc(OC)cc2)N3)C1 | 65.4%
7 | Nc1c(C(=O)c2ccccc2)nnc2ncnn12 | 98%
8 | CS(=O)(=O)c1ccc(-c2nc3cc(Cl)ccc3n2CC(=O)N/N=C/c2ccc(Cl)cc2)cc1 | 65.8%
9 | N#Cc1c(-c2ccccc2)nc(SCC2CO2)nc1N1CCOCC1 (stereo not given) | 28.1%
10 | C=C1C(=O)O[C@H]2[C@H]1CC/C(COC(=O)/C=C\C(=O)NCc1ccc(Cn3c(=O)sn(-c4ccc(OC)cc4)c3=O)cc1)=C\CC[C@@]1(C)O[C@@H]21 | 61.4%
11 | O=C1c2ccccc2C(=O)c2cc(Cn3cc[n+](Cc4ccc5ccccc5c4)c3)ccc21 | 105%
12 | Fc1ccc(Nc2ccc3cc(OCCCN4CCOCC4)ccc3n2)cc1F | 72.8%
13 | Cc1cnc(Nc2ccc(OCCN3CCCC3)cc2)nc1NCc1ccco1 | 108%
14 | CSc1nc2sc3cc(Cl)ccc3n2c(=N)c1C#N | 72.4%
15 | O=[N+]([O-])c1ccc2[nH]cc(-c3c4ccsc4cc4[nH]c5ccc([N+](=O)[O-])cc5c34)c2c1 | 15.1%
16 | COc1cc(NC(=O)c2cc(O)c(CC=C(C)C)c(O)c2)cc2c1O[C@]1(C)CC[C@@H](O)C(C)(C)[C@H]1C2 | 21.5%
17 | Cn1cc(-c2ccc3ncc(-c4ccc(CC(=O)Nc5cc(C(C)(C)C)nn5C)cc4)cc3c2)cn1 | 12.6% [30 µM]
18 | O=C1c2cccc3c(-c4ccc(-c5nc6c7ccccc7c7ccccc7c6[nH]5)cc4)ccc(c23)C(=O)N1CCN1CCNCC1 | 102%
19 | O[C@H]1CO[C@H]2[C@@H]1OC[C@@H]2Oc1ccc(Nc2nc(Nc3ccc(F)c(Cl)c3)ncc2F)cc1Cl | 110%
20 | O=c1ccn(C2OC(F)(CO)C(O)C2F)c(=O)[nH]1 (stereo not given) | 93.4%

Row | Structure (SMILES) | growth
21 | COc1ccc(-c2cc(-c3cc(OC)ccc3OC)[nH]c(=O)c2C#N)cc1 | 71.6%
22 | CCN(CC)CC(=O)Nc1cccc(C(=O)OC(C)C)c1 | 101%
23 | [2H]c1nc(Nc2ncc(F)c(-c3cc(F)c4nc(C)n(C(C)C)c4c3)n2)c([2H])c([2H])c1CN1CCN(C([2H])([2H])C([2H])([2H])[2H])CC1 | 18.8%
24 | Clc1ccc(-c2cn(-c3ccccc3)c(-c3ccccc3)n2)cc1 | 102%
25 | CC(C)N(CCOC(=O)Nc1ccccc1Cl)C(C)C | 102%
26 | O=[N+]([O-])c1ccc(-c2cc3c(Nc4ccc(OCc5cccc(Cl)c5)c(Cl)c4)ncnc3s2)cc1 | 58.5%
27 | Cc1cnc(Nc2ccc(N3CCN(C)CC3)cc2)nc1Nc1ccc(Cl)c(NS(=O)(=O)C(C)(C)C)c1 | -6.97% (active)
28 | COc1cc2c(cc1OC)-c1ccc3cc4c(cc3c1N(CCCn1ccnc1)C2)OCO4 | 20.7%
29 | CCOC(=O)Cc1csc2nc(-c3ccccc3)nn12 | 115%
30 | Nc1nc(N)c(-c2ccc(Cl)cc2)c(/C=C/c2ccc([N+](=O)[O-])cc2)n1 | 114%
31 | CCOC(=O)C(=CNc1ccccc1[N+](=O)[O-])C(=O)OCC | 110%
32 | Nc1ccc(CCCCc2ccccc2)c(Cl)c1 | 98.7%
33 | CS(=O)(=O)c1ccc(-c2nc3cc(Cl)ccc3n2CC(=O)NO)cc1 | 96.4%
34 | CN1C[C@@H](c2ccc(Cl)cc2)[C@]2(NC(=S)N(c3ccccc3)C2=O)[C@@]12C(=O)NC1C=CC(Br)=C[C@H]12 (stereo not given in full) | 77.2%
35 | CC(C)OC(=O)OCOP(=O)(OCOC(=O)OC(C)C)C1CCCN(O)C1=O (stereo not given) | 5.92% (active)
36 | CN(C)S(=O)(=O)n1cnc([C@@H]2[C@@H]3C(=O)OC[C@@H]3C[C@]23N=CN(Cc2ccccc2)C3=O)c1 | 107%
37 | COc1cc2oc3cc(C)oc(=O)c3c2cc1OC | 103%
38 | Fc1ccc(Nc2nc(Nc3ccc(-c4nc5ccccc5[nH]4)cc3)c3cn[nH]c3n2)cc1 | 90.3%
39 | COC1(CC[C@@H](C)COC2OC(CO)C(O)C(O)C2O)O[C@H]2C[C@H]3[C@@H]4CC=C5C[C@@H](OC6OC(CO)C(OC7OC(C)C(O)C(O)C7O)C(O)C6OC6OC(C)C(O)C(O)C6O)CC[C@]5(C)[C@H]4CC[C@]3(C)[C@H]2[C@@H]1C (stereo not given in full) | -71.8% (active)
40 | COc1ccc(CN2C(=O)/C(=C\c3cc(OC)c(OC)c(OC)c3)c3ccccc32)cc1 | 34%
